Our source for the growth values is PubChem BioAssay (NCI).

Several values for one entry are separate records, joined by “and”; a condition that tells them apart may be missing. Equal entries are not always repeated. About 83,000 compounds went through this panel and 20% of them were active in at least one assay; those are over-represented in the sample as a whole.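 Cell lines were cultured in 96-well plates, exposed to a single compound concentration, and assessed for percent growth 48 hours later.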 Activity calls are given as the source filed them. How the source made its calls: active means growth percent below 10; inactive means the rest.

Test systems include RPMI-8226 leukemia; OVCAR-8 ovarian; OVCAR-4 ovarian; SK-OV-3 ovarian; IGROV1 ovarian; OVCAR-3 ovarian; HS 578T breast; NCI/ADR-RES ovarian; T-47D breast; BT-549 breast; MDA-MB-435 melanoma; SW-620 colon; MCF7 breast; HCT-116 colon; KM12 colon; HCC-2998 colon.
What all share (assay): NCI-60 one-dose screen, 48 h (100 = growth as untreated, 0 = no growth, -100 = all killed)
The next experiment concerns SR leukemia. The following applies: 10 µM unless noted.
The test system of the next experiment is OVCAR-5 ovarian. Particulars: 10 µM unless noted.

For the compound `O=C(O)c1ccccc1N(CCO)CCCl`, the growth in the experiment on SR leukemia is 84.2% (inactive); in the experiment with RPMI-8226 leukemia (10 µM unless noted), 103% (inactive); in the experiment on OVCAR-8 ovarian (10 µM unless noted), 101% (inactive); in the experiment with OVCAR-5 ovarian it was 92.3% (inactive); with OVCAR-4 ovarian (10 µM unless noted), 108% (inactive); in the experiment on SK-OV-3 ovarian (10 µM unless noted), 108% (inactive). In addition, the growth is 88.6% (inactive) with IGROV1 ovarian (10 µM unless noted); 111% (inactive) with OVCAR-3 ovarian (10 µM unless noted); 120% (inactive) in the experiment on HS 578T breast (10 µM unless noted); 95.1% (inactive) in the experiment with NCI/ADR-RES ovarian (10 µM unless noted); 87.6% (inactive) with T-47D breast (10 µM unless noted); 95.9% (inactive) with BT-549 breast (10 µM unless noted). Moreover, the growth in the experiment with MDA-MB-435 melanoma (10 µM unless noted) is 112% (inactive); in the experiment with SW-620 colon (10 µM unless noted), 107% (inactive); in the experiment with MCF7 breast (10 µM unless noted) it was 95.9% (inactive); in the experiment with HCT-116 colon (10 µM unless noted) it was 95.3% (inactive); in the experiment with KM12 colon (10 µM unless noted), 103% (inactive).
As for `O=C1C=C(N2CC2)c2ccccc2C1=O`, the growth with SR leukemia was 0.0144% (active); in the experiment with RPMI-8226 leukemia (10 µM unless noted) it was 40.5% (inactive); with OVCAR-8 ovarian (10 µM unless noted), 73.2% (inactive); in the experiment on OVCAR-5 ovarian, 123% (inactive); in the experiment with OVCAR-4 ovarian (10 µM unless noted) it was 96.1% (inactive); with SK-OV-3 ovarian (10 µM unless noted) it was 76% (inactive). The growth was 70.7% (inactive) with IGROV1 ovarian (10 µM unless noted); 83.3% (inactive) in the experiment on OVCAR-3 ovarian (10 µM unless noted); 107% (inactive) in the experiment with HS 578T breast (10 µM unless noted); 62.7% (inactive) with NCI/ADR-RES ovarian (10 µM unless noted); 75.5% (inactive) in the experiment with T-47D breast (10 µM unless noted); 71.5% (inactive) in the experiment on BT-549 breast (10 µM unless noted). For the same compound, the growth was -78.8% (active) in the experiment on MDA-MB-435 melanoma (10 µM unless noted); 68.4% (inactive) in the experiment on SW-620 colon (10 µM unless noted); 41.5% (inactive) in the experiment on MCF7 breast (10 µM unless noted); 63.4% (inactive) in the experiment with HCT-116 colon (10 µM unless noted); 81.9% (inactive) in the experiment on KM12 colon (10 µM unless noted).
Consider `O=[N+]([O-])c1cc(Cl)c(Cl)cc1Cl`, for which the growth in the experiment with SR leukemia was 86.5% (inactive) and 108% (inactive); in the experiment with OVCAR-8 ovarian (10 µM unless noted) it was 108% (inactive); in the experiment with OVCAR-5 ovarian, 110% (inactive) and 99.6% (inactive); with OVCAR-4 ovarian (10 µM unless noted), 108% (inactive) and 113% (inactive); in the experiment on SK-OV-3 ovarian (10 µM unless noted), 123% (inactive) and 110% (inactive); in the experiment on IGROV1 ovarian (10 µM unless noted), 111% (inactive) and 109% (inactive). Also, the growth was 119% (inactive) in the experiment with OVCAR-3 ovarian (10 µM unless noted); 95.9% (inactive) in the experiment with HS 578T breast (10 µM unless noted); 102% (inactive) and 104% (inactive) in the experiment with NCI/ADR-RES ovarian (10 µM unless noted); 107% (inactive) and 108% (inactive) in the experiment on T-47D breast (10 µM unless noted); 121% (inactive) and 119% (inactive) in the experiment with BT-549 breast (10 µM unless noted); 101% (inactive) and 107% (inactive) in the experiment on MDA-MB-435 melanoma (10 µM unless noted). The growth with SW-620 colon (10 µM unless noted) is 100% (inactive) and 105% (inactive); in the experiment with MCF7 breast (10 µM unless noted), 99% (inactive) and 113% (inactive); in the experiment on HCT-116 colon (10 µM unless noted), 107% (inactive) and 106% (inactive); with HCC-2998 colon (10 µM unless noted), 94.2% (inactive) and 118% (inactive); in the experiment with KM12 colon (10 µM unless noted) it was 109% (inactive) and 113% (inactive).
With `CCOC(=O)C1C(c2ccco2)C2(C#N)C(=N)OC1(C)C2(C#N)C#N` (stereo not drawn), the growth in the experiment on MCF7 breast (10 µM unless noted) was 45.1% [100 µM] (inactive) and 0.896% [100 µM] (active).
`C[C@]12CCc3sc(Nc4ccc(OC(F)(F)F)cc4)nc3C1=CC[C@@H]1[C@@H]2CC[C@]2(C)C(=O)CC[C@@H]12`: the growth with SR leukemia is 16.9% (inactive); in the experiment on RPMI-8226 leukemia (10 µM unless noted), 2.88% (active); in the experiment on OVCAR-8 ovarian (10 µM unless noted) it was 66.5% (inactive); in the experiment with OVCAR-5 ovarian it was 91.9% (inactive); in the experiment with OVCAR-4 ovarian (10 µM unless noted), 64% (inactive); in the experiment with SK-OV-3 ovarian (10 µM unless noted), 69.9% (inactive). For the same compound, the growth with IGROV1 ovarian (10 µM unless noted) was 93.6% (inactive); in the experiment on OVCAR-3 ovarian (10 µM unless noted), 37.4% (inactive); with HS 578T breast (10 µM unless noted) it was 38.5% (inactive); in the experiment on NCI/ADR-RES ovarian (10 µM unless noted), 81.6% (inactive); in the experiment on T-47D breast (10 µM unless noted), 41.8% (inactive); in the experiment with BT-549 breast (10 µM unless noted), 53.5% (inactive). Moreover, the growth in the experiment with MDA-MB-435 melanoma (10 µM unless noted) is 77.6% (inactive); with SW-620 colon (10 µM unless noted) it was 43.3% (inactive); in the experiment with MCF7 breast (10 µM unless noted) it was 17.1% (inactive); with HCT-116 colon (10 µM unless noted) it was 7.77% (active); with KM12 colon (10 µM unless noted), 53.5% (inactive).
For `CC(=O)OCC1OC([S-])C(OC(C)=O)C(OC(C)=O)C1OC(C)=O.[Au+].c1ccc(CN2[CH-]N(Cc3ccccc3)C(c3ccccc3)=C2c2ccccc2)cc1`, the growth with RPMI-8226 leukemia (4.75 µM) is -20.5% (active); in the experiment with RPMI-8226 leukemia (10 µM) it was -4.74% (active); in the experiment on OVCAR-8 ovarian (4.75 µM), 3.93% (active); in the experiment with OVCAR-8 ovarian (10 µM) it was 22.3% (inactive); in the experiment with OVCAR-4 ovarian (4.75 µM), 12.6% (inactive); in the experiment on OVCAR-4 ovarian (10 µM) it was 34.2% (inactive). Further, the growth in the experiment with SK-OV-3 ovarian (4.75 µM) is -13.2% (active); with SK-OV-3 ovarian (10 µM) it was 70.4% (inactive); with IGROV1 ovarian (4.75 µM) it was -33.7% (active); with IGROV1 ovarian (10 µM) it was -67.2% (active); in the experiment on OVCAR-3 ovarian (4.75 µM), -44.3% (active); in the experiment with OVCAR-3 ovarian (10 µM) it was -95.7% (active). The growth is 10% (inactive) with HS 578T breast (4.75 µM); 28.5% (inactive) in the experiment on HS 578T breast (10 µM); 53.3% (inactive) in the experiment on NCI/ADR-RES ovarian (4.75 µM); 66.5% (inactive) in the experiment on NCI/ADR-RES ovarian (10 µM); -20.3% (active) in the experiment on T-47D breast (4.75 µM); -52.1% (active) in the experiment on T-47D breast (10 µM). The growth in the experiment with BT-549 breast (4.75 µM) was 7.95% (active); in the experiment with BT-549 breast (10 µM), 12.6% (inactive); with MDA-MB-435 melanoma (4.75 µM), 4.71% (active); in the experiment with MDA-MB-435 melanoma (10 µM), 29.4% (inactive); in the experiment on SW-620 colon (4.75 µM), -33% (active); in the experiment on SW-620 colon (10 µM) it was -17.6% (active). Moreover, the growth with MCF7 breast (4.75 µM) is 0.0903% (active); with MCF7 breast (10 µM), -66.1% (active); with HCT-116 colon (4.75 µM) it was -5.84% (active); with HCT-116 colon (10 µM), -16.6% (active); in the experiment with HCC-2998 colon (4.75 µM), 16.7% (inactive); in the experiment on HCC-2998 colon (10 µM), -62.8% (active). Besides, the values for the growth with KM12 colon (4.75 µM) and in the experiment with KM12 colon (10 µM) were 6.84% (active) and 38% (inactive), respectively.
Consider `CO[C@@H]([CH2][Hg][O]C(=O)c1ccccc1)[C@@H]([CH2][Hg][O]C(=O)c1ccccc1)OC`, for which the growth was 50.2% (inactive) in the experiment with SR leukemia; 83.8% (inactive) in the experiment on OVCAR-8 ovarian (10 µM unless noted); 111% (inactive) in the experiment with OVCAR-5 ovarian; 93.8% (inactive) in the experiment on OVCAR-4 ovarian (10 µM unless noted); 73.2% (inactive) in the experiment on SK-OV-3 ovarian (10 µM unless noted); 96.4% (inactive) in the experiment on IGROV1 ovarian (10 µM unless noted). In addition, the growth was -92.8% (active) in the experiment with OVCAR-3 ovarian (10 µM unless noted); 113% (inactive) in the experiment on HS 578T breast (10 µM unless noted); 105% (inactive) in the experiment with NCI/ADR-RES ovarian (10 µM unless noted); 87.7% (inactive) in the experiment on T-47D breast (10 µM unless noted); 110% (inactive) in the experiment with BT-549 breast (10 µM unless noted); 104% (inactive) in the experiment with MDA-MB-435 melanoma (10 µM unless noted). In addition, the growth with SW-620 colon (10 µM unless noted) is 66.1% (inactive); in the experiment with MCF7 breast (10 µM unless noted) it was 46.4% (inactive); in the experiment on HCT-116 colon (10 µM unless noted) it was -60.5% (active); in the experiment on HCC-2998 colon (10 µM unless noted), 118% (inactive); in the experiment on KM12 colon (10 µM unless noted) it was 101% (inactive).
